Among the data in PubChem BioAssay are composite z-score and z-score values, retold here.

Active and inactive are the calls of the source.

Experiment [1] is described as follows: binders of probe aFSTL3 on microarray, primary screen, stem cell growth factor project, biochemical, small-molecule microarray, fluorescence 635/667 (AID 1064).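 Further: measures binding of the biotinylated anti-FSTL3 antibody to printed compounds.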 Particulars: higher = more signal.
The nature of experiment [2]: binders from COS7 lysate, DM2A8 probe, primary screen, torsin A project, cell lysate, small-molecule microarray, fluorescence 635/667 (AID 1065). To be noted: higher = more signal, COS7 lysate expressing mutant human TOR1A.
Experiment [3] in a line: binders of probe aFGF2 on microarray, primary screen, stem cell growth factor project, biochemical, small-molecule microarray, fluorescence 635/667 (AID 1067).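 Further: measures binding of biotinylated aFGF2 protein to printed compounds on slides; z-score merges feature fluorescence and signal-to-noise across triplicate slides.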 Particulars: higher = more signal.
Experiment [4] in a line: binders of probe aFGF10 on microarray, primary screen, stem cell growth factor project, biochemical, small-molecule microarray, fluorescence 635/667 (AID 1071).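 Further: score merges 667 nm spot intensity and signal to noise from triplicate slides.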 To be noted: higher = more signal.
Experiment [5] addresses Neurogenic locus notch homolog protein 2 (Homo sapiens) (UniProt Q04721). The experiment is described as follows: Notch2 binders on small-molecule microarrays, primary screen, biochemical, small-molecule microarray, 635 nm fluorescence, stem cell growth factors (AID 1073). To be noted: Notch2 binding, higher = more signal.
Experiment [6] has as its target Pro-neuregulin-1, membrane-bound isoform (Homo sapiens) (UniProt Q02297). The experiment is described as follows: NRG1 binders on small-molecule microarrays, primary screen, psychiatric disease protein project, biochemical, small-molecule microarray, fluorescence 635/667 (AID 1075).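 Further: score combines 667 nm spot fluorescence with signal to noise.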 To be noted: NRG1 binding, 635 nm fluorescence, higher = more signal.
The subject of experiment [7] is Neuregulin-1 EGF-like domain. Put plainly: binders of neuregulin-1 EGF-like domain, primary screen, biochemical, small-molecule microarray, 635 nm fluorescence (AID 1081).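 Further: binding of the protein to compounds printed on small-molecule microarray slides.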 Particulars: small-molecule microarray binding, higher = more signal.
Experiment [8] is described as follows: FRG1 promoter luciferase signal modulators, primary screen, FRG1 inhibition for FSHD, cell-based, C2C12 myotubes, firefly/Renilla luciferase, luminescence (AID 1084). Particulars: higher = more signal, called active from +8 up or from −8 down.
A short description of experiment [9]: binders of probe aFST on microarray, primary screen, stem cell growth factor project, biochemical, small-molecule microarray, fluorescence 635/667 (AID 1086).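 Further: score merges 667 nm fluorescence with signal-to-noise of each printed compound spot.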 Particulars: higher = more signal.
The nature of experiment [10]: binders of probe aHhip on microarray, primary screen, stem cell growth factor project, biochemical, small-molecule microarray, fluorescence 635/667 (AID 1087).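 Further: score merges spot fluorescence at 667nm with spot signal to noise ratio.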 To be noted: higher = more signal.
Experiment [11] has as its system PRMT1 (protein arginine N-methyltransferase 1). The experiment is described as follows: PRMT1 binders on small-molecule microarrays, primary screen, biochemical, small-molecule microarray, 635 nm fluorescence (AID 1088).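 Further: binding of Prmt1 protein to compounds spotted on small-molecule microarray slides.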 Particulars: small-molecule microarray binding, higher = more signal.
Experiment [12] in a line: yeast growth modulation, basal conditions, primary screen, YJM789 clinical isolate, OD600, 24 h (AID 1089).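 Further: growth of clinical yeast isolate S. cerevisiae YJM 789 seeded 1000 cells per well; test concentration not given here.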 Particulars: S. cerevisiae YJM789 growth, higher = more signal, called active from +8 up or from −8 down.
A short description of experiment [13]: fission yeast growth modulation, primary screen, strain 972, OD600, 24 h, no modulator (AID 1090).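 Further: basal condition with compound alone and no growth modifier present; test concentration not given here.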 Particulars: S. pombe 972 growth, higher = more signal, called active from +8 up or from −8 down.
Experiment [14] in a line: S. cerevisiae growth modulation with rapamycin, primary screen, strain BY4716, OD600, 96 h (AID 1091). Further: test concentration not given here. Particulars: higher = more signal, called active from +8 up or from −8 down.
Experiment [15] concerns the target Torsin-1A-interacting protein 2 (Homo sapiens) (UniProt Q8NFQ8). The experiment is described as follows: LULL1 binders on small-molecule microarray, primary screen, cell lysate, human LULL1 lysate, 635/667 nm fluorescence (AID 1092).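 Further: probe is lysate of COS7 cells overexpressing human LULL1; score merges per-feature 667 nm fluorescence with signal-to-noise.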 Particulars: hLULL1 lysate binding, 635 nm fluorescence, higher = more signal.
Experiment [16] is described as follows: E. coli growth modulation, two-sided OD650, primary screen, E. coli filamentation project, strain DRC41, 24 h (AID 1093).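 Further: MC1000 strain lacking acrAB efflux and sulA so SOS filamentation is blocked; test concentration not given here.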 To be noted: OD650, 24 h, higher = more signal, called active from +8 up or from −8 down.
Experiment [17] in a line: small-molecule microarray binders of probe aLefty2, primary screen, biochemical, biotinylated probe, 635/667 nm fluorescence (AID 1094).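 Further: score merges spot fluorescence near 667 nm with spot signal-to-noise ratio.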 To be noted: higher = more signal.
For experiment [18], the system named is Noggin (protein binding on small-molecule microarray). The experiment is described as follows: Noggin binders on small-molecule microarray, primary screen, biochemical, 635/667 nm fluorescence (AID 1095).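 Further: score merges 667 nm feature fluorescence with signal to noise over triplicate slides.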 Particulars: 635 nm fluorescence, higher = more signal.
Experiment [19] has as its target Neurogenic locus notch homolog protein 3 (Homo sapiens) (UniProt Q9UM47). The experiment is described as follows: NOTCH3 binders on small-molecule microarray, primary screen, biochemical, 635/667 nm fluorescence (AID 1096). To be noted: NOTCH3 binding, 635 nm fluorescence, higher = more signal.
Experiment [20] is described as follows: small-molecule microarray binders of probe aEGFR, primary screen, biochemical, biotinylated probe, 635/667 nm fluorescence (AID 1097).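 Further: probe is a biotinylated anti-EGFR antibody binding compounds printed on slides; score combines fluorescence near 667 nm and signal to noise of each spot.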 Particulars: higher = more signal.

Chain of Torsin-1A-interacting protein 2 (Homo sapiens) (Q8NFQ8 whole entry, looked up): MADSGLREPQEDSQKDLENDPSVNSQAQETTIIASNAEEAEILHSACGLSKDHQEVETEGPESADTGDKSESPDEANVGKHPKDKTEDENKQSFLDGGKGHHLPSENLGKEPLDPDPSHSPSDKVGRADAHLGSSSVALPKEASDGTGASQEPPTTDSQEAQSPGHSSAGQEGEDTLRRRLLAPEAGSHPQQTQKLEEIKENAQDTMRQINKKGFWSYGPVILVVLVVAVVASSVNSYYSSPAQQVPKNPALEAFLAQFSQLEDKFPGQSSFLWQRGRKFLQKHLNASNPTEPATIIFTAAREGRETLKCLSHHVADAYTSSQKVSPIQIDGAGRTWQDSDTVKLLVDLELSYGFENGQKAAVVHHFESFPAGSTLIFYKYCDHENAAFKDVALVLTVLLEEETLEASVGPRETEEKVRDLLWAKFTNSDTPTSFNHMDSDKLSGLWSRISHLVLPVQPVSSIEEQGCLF
Chain of Neurogenic locus notch homolog protein 2 (Homo sapiens) (Q04721 whole entry, looked up, canonical isoform): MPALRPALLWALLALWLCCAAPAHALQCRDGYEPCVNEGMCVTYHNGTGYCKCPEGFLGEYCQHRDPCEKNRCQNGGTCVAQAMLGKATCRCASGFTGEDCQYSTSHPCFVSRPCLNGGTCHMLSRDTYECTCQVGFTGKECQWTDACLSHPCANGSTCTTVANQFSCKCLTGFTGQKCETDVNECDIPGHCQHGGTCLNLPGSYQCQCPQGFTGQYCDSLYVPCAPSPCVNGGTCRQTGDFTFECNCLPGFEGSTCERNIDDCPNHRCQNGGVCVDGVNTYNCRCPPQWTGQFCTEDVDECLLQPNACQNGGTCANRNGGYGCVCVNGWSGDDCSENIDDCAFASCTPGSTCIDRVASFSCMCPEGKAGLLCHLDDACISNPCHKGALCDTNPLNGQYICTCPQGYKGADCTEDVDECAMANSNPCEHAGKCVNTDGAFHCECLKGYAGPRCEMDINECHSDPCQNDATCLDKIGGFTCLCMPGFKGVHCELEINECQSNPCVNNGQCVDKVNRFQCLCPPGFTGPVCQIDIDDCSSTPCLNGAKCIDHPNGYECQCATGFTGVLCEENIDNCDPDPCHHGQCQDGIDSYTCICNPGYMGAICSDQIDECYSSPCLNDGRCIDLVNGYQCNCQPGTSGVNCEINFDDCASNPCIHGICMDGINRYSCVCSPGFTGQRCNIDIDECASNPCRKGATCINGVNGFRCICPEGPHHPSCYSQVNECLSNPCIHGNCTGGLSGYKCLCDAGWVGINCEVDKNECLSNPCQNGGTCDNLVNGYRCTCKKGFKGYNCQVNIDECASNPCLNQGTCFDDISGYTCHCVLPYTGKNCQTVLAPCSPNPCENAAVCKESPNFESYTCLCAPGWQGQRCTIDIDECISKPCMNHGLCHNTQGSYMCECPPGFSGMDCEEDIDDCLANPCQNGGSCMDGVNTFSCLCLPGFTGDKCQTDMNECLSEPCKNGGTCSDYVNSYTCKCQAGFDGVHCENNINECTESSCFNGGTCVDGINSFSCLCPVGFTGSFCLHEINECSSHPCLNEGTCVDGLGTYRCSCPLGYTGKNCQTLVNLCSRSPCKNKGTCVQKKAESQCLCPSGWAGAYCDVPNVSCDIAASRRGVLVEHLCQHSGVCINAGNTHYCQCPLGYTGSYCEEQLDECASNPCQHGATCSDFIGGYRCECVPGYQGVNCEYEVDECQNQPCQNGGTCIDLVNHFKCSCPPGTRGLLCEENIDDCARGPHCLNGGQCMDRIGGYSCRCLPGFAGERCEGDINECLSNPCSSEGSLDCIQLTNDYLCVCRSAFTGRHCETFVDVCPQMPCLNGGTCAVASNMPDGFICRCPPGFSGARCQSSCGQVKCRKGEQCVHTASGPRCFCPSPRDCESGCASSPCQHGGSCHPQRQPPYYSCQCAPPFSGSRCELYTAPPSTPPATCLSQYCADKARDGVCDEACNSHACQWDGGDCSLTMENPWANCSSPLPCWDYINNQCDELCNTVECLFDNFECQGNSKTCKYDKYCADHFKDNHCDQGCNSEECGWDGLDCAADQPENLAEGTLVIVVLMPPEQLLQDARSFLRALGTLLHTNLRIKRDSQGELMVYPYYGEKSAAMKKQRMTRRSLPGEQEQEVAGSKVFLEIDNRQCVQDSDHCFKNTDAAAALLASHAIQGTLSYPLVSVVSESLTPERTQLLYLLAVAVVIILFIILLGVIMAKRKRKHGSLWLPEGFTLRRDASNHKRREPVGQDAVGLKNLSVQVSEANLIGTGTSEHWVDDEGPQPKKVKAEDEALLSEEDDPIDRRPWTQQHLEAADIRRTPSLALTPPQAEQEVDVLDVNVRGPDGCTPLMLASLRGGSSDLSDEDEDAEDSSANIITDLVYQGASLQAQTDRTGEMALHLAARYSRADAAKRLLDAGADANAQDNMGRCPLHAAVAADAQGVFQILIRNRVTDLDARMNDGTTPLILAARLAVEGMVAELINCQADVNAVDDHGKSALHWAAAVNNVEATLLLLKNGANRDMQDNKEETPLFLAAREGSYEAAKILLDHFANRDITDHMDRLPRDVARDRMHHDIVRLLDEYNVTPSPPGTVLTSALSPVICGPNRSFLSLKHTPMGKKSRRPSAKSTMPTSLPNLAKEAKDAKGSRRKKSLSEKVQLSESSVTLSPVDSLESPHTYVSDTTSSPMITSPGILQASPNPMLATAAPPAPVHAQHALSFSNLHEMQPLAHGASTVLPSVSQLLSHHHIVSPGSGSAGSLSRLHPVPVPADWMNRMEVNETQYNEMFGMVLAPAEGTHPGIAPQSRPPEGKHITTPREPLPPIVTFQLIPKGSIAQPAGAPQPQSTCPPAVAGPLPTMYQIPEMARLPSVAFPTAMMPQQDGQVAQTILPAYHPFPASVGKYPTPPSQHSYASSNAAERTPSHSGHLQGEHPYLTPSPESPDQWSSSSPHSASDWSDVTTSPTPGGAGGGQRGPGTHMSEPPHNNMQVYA
Chain of Pro-neuregulin-1, membrane-bound isoform (Homo sapiens) (Q02297 whole entry, looked up, the tested form may be a part, canonical isoform): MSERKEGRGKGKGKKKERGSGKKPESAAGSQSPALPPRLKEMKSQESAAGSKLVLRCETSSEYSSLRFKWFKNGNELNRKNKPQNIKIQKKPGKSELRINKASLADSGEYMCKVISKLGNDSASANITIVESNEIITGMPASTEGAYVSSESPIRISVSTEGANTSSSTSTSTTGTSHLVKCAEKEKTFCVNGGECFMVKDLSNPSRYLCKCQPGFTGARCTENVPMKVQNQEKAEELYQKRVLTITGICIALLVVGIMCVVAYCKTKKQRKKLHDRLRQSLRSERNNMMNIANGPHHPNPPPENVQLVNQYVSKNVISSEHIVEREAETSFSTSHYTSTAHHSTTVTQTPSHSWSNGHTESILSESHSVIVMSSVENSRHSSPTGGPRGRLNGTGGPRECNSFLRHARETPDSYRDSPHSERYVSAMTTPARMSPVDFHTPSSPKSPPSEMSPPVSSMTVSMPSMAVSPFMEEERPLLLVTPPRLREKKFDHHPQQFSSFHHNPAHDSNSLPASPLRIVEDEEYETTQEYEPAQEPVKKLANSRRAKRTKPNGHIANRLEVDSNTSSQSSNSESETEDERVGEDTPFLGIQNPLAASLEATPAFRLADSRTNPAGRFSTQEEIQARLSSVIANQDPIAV

Turning to `C=C(COC)C(=O)CC[C@@H](OC(C)=O)c1cccc(OCCO)c1`, the composite z-score is -0.0369 in experiment [1]; -0.489 in [2]; -0.085 in experiment [3]; 0.243 in experiment [4]; -0.0381 in [5]; -0.372 in experiment [6]. The composite z-score in [7] was 0.691; in [9], -0.204; in [10], -0.249; in [11], -0.352; in [15] it was -0.329; in experiment [17], -0.116. Also, the composite z-score in experiment [18] is -0.0606; in experiment [19], -0.132; in experiment [20] it was -0.211. The z-score in experiment [8] is -0.721 (inactive); in [12] it was 1.01 (inactive); in experiment [13], -0.953 (inactive); in experiment [14] it was 0.962 (inactive); in [16], 0.302 (inactive).
As for `CCOC(=O)C[C@H]1[C@H](OC(=O)c2ccccc2-c2ccccc2)[C@@H](NC(=O)c2ccc3ccccc3n2)c2cc(OCCCO)ccc2N1C(=O)Cc1ccc(OC)cc1`, the composite z-score was 0.139 in [1]; 0.394 in experiment [2]; -0.0715 in experiment [3]; 0.158 in experiment [4]; 0.383 in [5]; 0.336 in [6]. Moreover, the composite z-score was 0.028 in experiment [7]; 0.311 in [9]; -0.142 in experiment [10]; 0.115 in experiment [11]; 0.346 in [15]; -0.111 in experiment [17]. For the same molecule, the composite z-score was 0.287 in [18], 0.384 in experiment [19] and -0.12 in [20]. The z-score in experiment [8] is 0.63 (inactive); in experiment [12], 0.59 (inactive); in experiment [13] it was -0.167 (inactive); in experiment [14], -0.0843 (inactive); in experiment [16] it was -0.776 (inactive).
For `CC(=O)NCCCC[C@@H]1NC(=O)[C@@H]2C[C@H](C(=O)NCCCCCN)[C@H](c3cccc(OCCO)c3)N2C1=O`, the composite z-score in experiment [1] was -0.0173; in [2], 1.92; in [3] it was 0.0322; in experiment [4], 0.742; in [5], 0.542; in experiment [6] it was 1.7. For the same molecule, the composite z-score is 1.01 in experiment [7]; 0.268 in [9]; -0.245 in experiment [10]; 0.872 in [11]; 1.66 in experiment [15]; 0.534 in experiment [17]. The figures for the composite z-score in [18], in experiment [19] and in experiment [20] were 1.42, 1.09 and 0.101, respectively. The z-score in [8] was 0.301 (inactive); in experiment [12], -3.85 (inactive); in experiment [13] it was -0.31 (inactive); in experiment [14], -0.858 (inactive); in experiment [16], 1.36 (inactive).
Take `C=CCC(OC(C)=O)[C@@H]1[C@@H](N(Cc2cccc3ccccc23)C(=O)Cc2ccc(F)cc2)c2cc(OCCCO)ccc2N1C(=O)c1ccc2ccccc2c1` (stereo not given in full): the composite z-score in experiment [1] was -0.0968; in experiment [2], -0.0168; in [3], -0.0925; in experiment [4] it was 0.0597; in [5], -0.108; in [6], -0.398. Further, the composite z-score was -0.691 in experiment [7]; -0.0779 in experiment [9]; 0.0722 in [10]; -0.209 in [11]; 0.226 in [15]; 0.0261 in experiment [17]. Also, the composite z-score in experiment [18] is 0.154; in experiment [19], 0.268; in experiment [20], -0.0967. For the same molecule, the z-score is -1.72 (inactive) in experiment [8]; -0.19 (inactive) in experiment [12]; 1.43 (inactive) in experiment [13]; -0.235 (inactive) in experiment [14]; 0.693 (inactive) in experiment [16].
With `C=C(/C(=C/C[C@H](OC(=O)c1ccncc1)c1ccc(CO)o1)c1cnc2ccccc2c1)C(C)C`, the composite z-score was -0.418 in [1]; 0.0906 in experiment [2]; -0.0325 in [3]; 1.21 in [4]; 1.44 in experiment [5]; 0.519 in [6]. Further, the composite z-score in experiment [7] worked out at 1.17; in experiment [9], 0.106; in [10], 0.0373; in experiment [11] it was 1.52; in experiment [15], 0.947; in [17] it was 0.0249. For the same molecule, the composite z-score came out at 0.963 in experiment [18], 1.05 in experiment [19] and 0.523 in experiment [20]. In addition, the z-score in [8] was 0.368 (inactive); in experiment [12], 1.22 (inactive); in experiment [13], -1.67 (inactive); in experiment [14], 0.433 (inactive); in [16], -0.358 (inactive).
With `CCOC(=O)C[C@H]1[C@H](OC(=O)c2ccc(C(=O)c3ccccc3)cc2)[C@@H](NC(=O)C2CCCCC2)c2cc(OCCCO)ccc2N1C(=O)c1ccc2ccccc2n1`, the composite z-score was -0.244 in [1]; 0.213 in experiment [2]; -0.0885 in [3]; 0.735 in [4]; 1.03 in experiment [5]; 0.532 in experiment [6]. Also, the composite z-score was 0.722 in [7]; 0.842 in experiment [9]; 0.382 in experiment [10]; 1.34 in experiment [11]; 2.01 in [15]; -0.02 in experiment [17]. In addition, the composite z-score in experiment [18] was found to be 0.887; in experiment [19], 1.13; in experiment [20], 0.0213. The z-score in [8] is 0.0852 (inactive); in [12] it was -0.882 (inactive); in experiment [13] it was 0.708 (inactive); in experiment [14], 0.276 (inactive); in experiment [16], 1.25 (inactive).
